Compounds without any hit were thinned out: in the full panel of roughly 79,000, 15% have a hit. Values without a mark were called inactive. Calls of active or inactive are those of the source. Rule as the data show it: active = growth inhibition above about 70%; inactive = the rest.

A short description of test [1]: NCI Yeast Anticancer Drug Screen. Data for the rad50 strain (AID 155).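 Also: 0% = growth of vehicle-only cultures of the same strain.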 Conditions: S. cerevisiae rad50 strain growth inhibition; at 50.0 µM; active compounds read high. The method, boiled down:
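DNA repair mutant yeast, compound exposure, growth read-out; inhibition is taken relative to vehicle.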

The nature of test [2]: NCI Yeast Anticancer Drug Screen. Data for the mec2-1 strain (AID 157). Conditions: S. cerevisiae mec2-1 strain, at 50.0 µM, active compounds read high. The essentials:
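mec2-1 yeast strain, carrying an alteration in DNA damage repair or cell cycle control, was exposed to compounds; growth inhibition was measured relative to vehicle-treated controls.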

A short description of test [3]: NCI Yeast Anticancer Drug Screen. Data for the sgs1 mgt1 strain (AID 161).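 Also: 0% = growth of cultures given vehicle only.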 The following applies: S. cerevisiae sgs1 mgt1 strain, at 50.0 µM, active compounds read high. The essentials: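 Percent growth inhibition was derived by comparing compound-exposed mutant yeast with vehicle-exposed cultures. The strain carries alterations in DNA damage repair.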
The nature of test [4]: NCI Yeast Anticancer Drug Screen. Data for the cln2 rad14 strain (AID 165).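 Also: 0% = growth equal to vehicle treated cultures.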 The following applies: S. cerevisiae cln2 rad14 strain, at 50.0 µM, active compounds read high. The method, boiled down:
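Yeast carrying cln2 and rad14 alterations (cell cycle control and DNA damage repair) were exposed to compounds. Growth inhibition was measured against vehicle-treated controls.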

The nature of test [5]: NCI Yeast Anticancer Drug Screen. Data for the bub3 strain (AID 167). The following applies: S. cerevisiae bub3 mutant strain, at 50.0 µM, active compounds read high. The method, boiled down: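 In this screen, a yeast mutant lacking normal mitotic checkpoint function is challenged with compound. Relative growth versus vehicle gives the inhibition value.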
The nature of test [6]: NCI Yeast Anticancer Drug Screen. Data for the mlh1 rad18 strain (AID 175). Conditions: S. cerevisiae mlh1 rad18 strain growth inhibition; at 50.0 µM; active compounds read high. The method, boiled down: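 Growth inhibition of the yeast strain was measured after compound exposure and expressed relative to vehicle-treated controls. The strain carries defined defects in DNA damage repair.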

In the case of `Cc1cc(O)ccc1[N+](=O)[O-]`, the growth inhibition in test [1] is 1.15%; in test [2], -1.2%; in test [3] it was 11.8%; in test [4], 9.6%; in test [5], 2.9%; in test [6], 2.95%.

On to `CCOC(=O)N=C=O`, for which the growth inhibition in test [1] is -17.8%; in test [2], 4.7%; in test [3], -15.7%; in test [4], 11.9%; in test [5], -3.1%; in test [6] it was -1.85%.

Turning to `Cc1cc(C(C)(C)c2cc(C)c(O)c(C)c2)cc(C)c1O`, the growth inhibition in test [1] was 12.6%; in test [2] it was -41.1%; in test [3] it was -6.9%; in test [4], 27.4%; in test [5], -17.6%; in test [6], -12.3%.

For `CN1C(=O)C(=Cc2cccc([N+](=O)[O-])c2)C(=O)N(C)C1=O`, the growth inhibition in test [1] was 17.4%; in test [2] it was 14.3%; in test [3] it was 2.15%; in test [4], 26.1%; in test [5], 10.8%; in test [6] it was -9.55%.

As to `c1ccc2c(c1)[Se]c1ccccc1[Se]2`, the growth inhibition was -14.2% in test [1]; -22.8% in test [2]; 0.65% in test [3]; 8.55% in test [4]; 23.1% in test [5]; -7.45% in test [6].

In the case of `CC(=O)O[C@H]1CCC2[C@@H]3CC[C@]4(C)CC(=O)C=C[C@]4(C)C3CC[C@@]21C` (some centres undefined), the growth inhibition in test [1] is 84.7% (active); in test [2] it was 90.5% (active); in test [3] it was 88% (active); in test [4] it was 85.1% (active); in test [5], 87.1% (active); in test [6], 89.3% (active).

In the case of `CCCCOc1ccc([As](=O)(O)O)cc1`, the growth inhibition was -17.4% in test [1]; -10.2% in test [2]; 4.3% in test [3]; -19.2% in test [4]; 16.1% in test [5]; 5.65% in test [6].

Take `C#CCOC(=O)C=[N+]=[N-]`: the growth inhibition was -11.7% in test [1]; -6.75% in test [2]; -10.6% in test [3]; 14.7% in test [4]; 3.85% in test [5]; -2.1% in test [6].

Regarding `O=C1C=CC(=Nc2cc(Cl)c(O)c(Cl)c2)C=C1`, the growth inhibition in test [1] is 26.6%; in test [2] it was 42.5%; in test [3], 32.5%; in test [4] it was 20.1%; in test [5] it was 31.1%; in test [6] it was 42.8%.

Take `C=C1CCC2CC1C2(C)C` (centres undefined) (tested in a mixture with another compound): the growth inhibition in test [1] was 7.95%; in test [2], -14.2%; in test [3], -5.7%; in test [4], -2.7%; in test [5], 5.85%; in test [6], -23.9%.

Take `[O-][n+]1c2ccccc2nn1-c1ccc(N(CCCl)CCCl)cc1`: the growth inhibition in test [1] is 7.2%; in test [2], 0.35%; in test [3] it was -2.05%; in test [4], -6.95%; in test [5] it was -16.9%; in test [6], -22.1%.

Take `CC1(C(=O)O)C2[Se]c3[se]ccc3C2C1(C)C(=O)O` (centres undefined): the growth inhibition is -3.45% in test [1]; -12.7% in test [2]; -3.5% in test [3]; -12.2% in test [4]; 1.8% in test [5]; -4.55% in test [6].

As for `O=C1NC(=O)C(CCC(=O)c2ccc3ccccc3c2)C(=O)N1`, the growth inhibition in test [1] was -29.1%; in test [2] it was -22.8%; in test [3], -57.6%; in test [4] it was -10.8%; in test [5], -34.8%; in test [6], -25.8%.

Turning to `CC(CC(C#N)(c1ccccc1)c1ccccc1)[N+]1(C)CCCCCCC1` (centres undefined), the growth inhibition in test [1] was 11.9%; in test [2] it was 1.2%; in test [3], 2.85%; in test [4], 1.65%; in test [5], 1.35%; in test [6] it was 19%.

On to `CCC1(CC(C)O)C(=O)NC(=O)NC1=O` (centres undefined), for which the growth inhibition was 6.9% in test [1]; -2.45% in test [2]; -20% in test [3]; -37.7% in test [4]; -0.65% in test [5]; -23.1% in test [6].

With `O=C(O)c1cc(CCl)ccc1O`, the growth inhibition was -0.05% in test [1]; -7.95% in test [2]; -15.7% in test [3]; -14% in test [4]; 4.75% in test [5]; -1.7% in test [6].

With `COc1cc(CCN(C)C)c([N+](=O)[O-])cc1OC`, the growth inhibition in test [1] was 7.9%; in test [2] it was 21.6%; in test [3] it was 19.3%; in test [4], 17%; in test [5], 0.2%; in test [6] it was 34.7%.

Turning to `N#Cc1ccc(CCl)cc1`, the growth inhibition in test [1] was 39.1%; in test [2], 7.55%; in test [3], 7.45%; in test [4], -6.05%; in test [5] it was 2.95%; in test [6] it was 41.7%.

Take `CN(C)CCSC(c1ccccc1)c1ccc(Br)cc1` (centres undefined): the growth inhibition was 32.5% in test [1]; 20.1% in test [2]; 52.4% in test [3]; 58.6% in test [4]; 34.4% in test [5]; 62.2% in test [6].

(Values after PubChem BioAssay (NCI).)
